In PubChem BioAssay (Tox21):
Records with an inconclusive call do not appear. Active and inactive are the calls of the source. Unless noted, calls come from the whole dose curve; as a rule, active = well fitted curve in the direction sought with a large enough effect in the repeat runs; inconclusive = weak or mixed curves; inactive = no such curve, though single readings can be large; an effect the other way counts as inactive or inconclusive.

Experiments:
[1] = qHTS assay to identify small molecule antagonists of the estrogen receptor beta (ER-beta) signaling pathway - cell viability counter screen (AID 1259382);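 note: HEK293T cells carrying ER-beta-UAS-bla reporter stimulated with estradiol; series mostly up to about 92 µM; nearly all actives have a fitted effect of over 55% in size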
Outline: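 In this multiplexed counter screen, cells were seeded at 2,000 per well in medium with 2% charcoal-stripped FBS and incubated 6 hr before compound and 1nM final E2 were added. Sixteen hours later, ATP-based luminescence reported viability.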

[2] = qHTS assay to identify small molecule agonists or antagonists of the thyroid stimulating hormone receptor (TSHR) signaling pathway - wild type cell line counter screen (AID 1259384; calls by dose curve)
Outline: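 Counter screen in untransfected Hek293: compounds (15-point titration, triplicate) plus phosphodiesterase inhibitor Ro20-1724 added after 18 h plating; 30 min RT. Intracellular cAMP via competitive d2/cryptate immunoassay, 1 h incubation.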

[3] = qHTS assay to identify small molecule antagonists of the progesterone receptor (PR) signaling pathway - cell viability counter screen (AID 1346798); note: series mostly up to about 92 µM; nearly all actives have a fitted effect of over 50% in size
Outline: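 ATP content as viability readout: CellTiter-Glo luminescence, 30 min room temperature, in PR-UAS-bla HEK293T cells after 16 hr compound/R5020 treatment at 37C and 5% CO2.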

[4] = qHTS assay to identify small molecule agonists of the progesterone receptor (PR) signaling pathway - cell viability counter screen (AID 1346799; calls by dose curve; note: nearly all actives have a fitted effect of over 45% in size)
Outline: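 Cytotoxicity in PR-bla HEK293T cells: 16 h compound, 37C; CellTiter-Glo added post-FRET read; luminescence after 30 min RT.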

[5] = qHTS assay to identify small molecule antagonists of the TGF-beta/Smad signaling pathway - cell viability counter screen (AID 1346824); note: nearly all actives have a fitted effect of over 50% in size
Outline: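 Cytotoxicity counter-screen run in the same wells as the beta-lactamase Smad reporter read: CellTiter-Glo luminescence after 30 min at room temperature. HEK 293T SBE-bla cells had 5 hr compound exposure at 37 C with TGF-beta1 (0.25 ng/mL stock).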

[6] = qHTS assay to identify small molecule agonists of the TGF-beta/Smad signaling pathway - cell viability counter screen (AID 1346829); note: top concentration of the series differs between compounds; nearly all actives have a fitted effect of over 45% in size
Outline: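 Compound-treated SBE-bla HEK 293T cells (5 hr, 37 C) were assessed for viability with CellTiter-Glo in parallel with the reporter read.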

[7] = qHTS assay to identify small molecule agonists of the TGF-beta/Smad signaling pathway (AID 1346859; active = well fitted activation curve with a large enough effect in the signal ratio in the repeat runs, not every such curve was filed as active; the % refers to the signal ratio; note: series mostly up to about 77 µM)
Outline: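 Stable Smad binding element-beta-lactamase HEK 293T cells; 5 hr compound exposure at 37 C under 5% CO2; 2 hr room-temperature substrate step; fluorescence excited at 405 nm, collected at 460 nm and 530 nm.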

[8] = Human pregnane X receptor (PXR) small molecule agonists, qHTS cell viability counter screen (AID 1346977); note: nearly all actives have a fitted effect of over 50% in size
Outline: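 Readout is CellTiter-Fluor fluorescence from PXR-Luc HepG2 cells. Plated cells rested 5hr, then were treated with compounds for 24hr at 37C and 5% CO2, with reagent present during the last hour.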

[9] = Caspase-3/7 induction in HepG2 cells by small molecules, qHTS assay (AID 1346978); note: nearly all actives have a fitted effect of over 15% in size
Outline: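 Caspase-3/7 induction was measured by Caspase-Glo 3/7 luminescence (30 min, room temperature) after a 17 hr compound exposure of wild-type HepG2 cells seeded at 2,000 per well and pre-incubated 5 hr.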

[10] = Caspase-3/7 induction in CHO-K1 cells by small molecules, qHTS cell viability counter screen (AID 1346979); note: nearly all actives have a fitted effect of over 35% in size
Outline: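 To flag cytotoxic compounds, treated CHO-K1 wild-type cells were given CellTiter-Fluor at 16hr and read fluorescently after 1hr at 37C; the caspase-3/7 luminescence was measured in these same wells.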

[11] = Caspase-3/7 induction in CHO-K1 cells by small molecules, qHTS assay (AID 1346980); note: nearly all actives have a fitted effect of over 15% in size
Outline: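 Luminescent Caspase-Glo 3/7 read (30min, room temperature) quantified apoptosis induction. Cells were wild-type CHO-K1, treated with compound for 17hr at 37 C and 5% CO2.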

[12] = Caspase-3/7 induction in HepG2 cells by small molecules, qHTS cell viability counter screen (AID 1346981); note: series mostly up to about 92 µM; nearly all actives have a fitted effect of over 30% in size
Outline: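 Viability determined by CellTiter-Fluor fluorescence in HepG2 wells also used for the luminescent Caspase-Glo 3/7 read. Compounds were present for 16 hr at 37 C, 5% CO2 before reagent addition.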

[13] = molecular target: Nuclear receptor subfamily 1 group I member 2 (Homo sapiens) (UniProt O75469); assay: Human pregnane X receptor (PXR) small molecule agonists, qHTS assay (AID 1346982); note: nearly all actives have a fitted effect of over 35% in size
Nuclear receptor subfamily 1 group I member 2 (Homo sapiens), sequence (O75469 whole entry, looked up): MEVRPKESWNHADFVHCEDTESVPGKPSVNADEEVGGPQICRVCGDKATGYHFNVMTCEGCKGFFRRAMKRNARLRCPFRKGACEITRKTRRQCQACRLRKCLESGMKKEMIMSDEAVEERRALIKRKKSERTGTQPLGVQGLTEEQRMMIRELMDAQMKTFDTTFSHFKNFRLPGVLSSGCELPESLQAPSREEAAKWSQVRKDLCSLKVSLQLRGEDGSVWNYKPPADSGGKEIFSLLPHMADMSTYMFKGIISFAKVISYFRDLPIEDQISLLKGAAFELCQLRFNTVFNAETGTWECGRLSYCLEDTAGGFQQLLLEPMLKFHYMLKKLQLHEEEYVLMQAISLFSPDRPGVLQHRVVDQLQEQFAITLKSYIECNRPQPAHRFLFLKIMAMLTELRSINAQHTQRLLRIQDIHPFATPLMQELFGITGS
Outline: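 Compound-induced hPXR transactivation of a CYP3A4 luciferase reporter was scored in HepG2 PXR-Luc cells over 24 hr at 37 C, 5% CO2, by luminescence.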

[14] = molecular target: Thyrotropin receptor (Homo sapiens) (UniProt P16473); assay: qHTS assay to identify small molecule antagonists of the thyroid stimulating hormone receptor (TSHR) signaling pathway (AID 1259385; calls by dose curve; note: nearly all actives have a fitted effect of over 20% in size)
Thyrotropin receptor (Homo sapiens), sequence (P16473 whole entry, looked up): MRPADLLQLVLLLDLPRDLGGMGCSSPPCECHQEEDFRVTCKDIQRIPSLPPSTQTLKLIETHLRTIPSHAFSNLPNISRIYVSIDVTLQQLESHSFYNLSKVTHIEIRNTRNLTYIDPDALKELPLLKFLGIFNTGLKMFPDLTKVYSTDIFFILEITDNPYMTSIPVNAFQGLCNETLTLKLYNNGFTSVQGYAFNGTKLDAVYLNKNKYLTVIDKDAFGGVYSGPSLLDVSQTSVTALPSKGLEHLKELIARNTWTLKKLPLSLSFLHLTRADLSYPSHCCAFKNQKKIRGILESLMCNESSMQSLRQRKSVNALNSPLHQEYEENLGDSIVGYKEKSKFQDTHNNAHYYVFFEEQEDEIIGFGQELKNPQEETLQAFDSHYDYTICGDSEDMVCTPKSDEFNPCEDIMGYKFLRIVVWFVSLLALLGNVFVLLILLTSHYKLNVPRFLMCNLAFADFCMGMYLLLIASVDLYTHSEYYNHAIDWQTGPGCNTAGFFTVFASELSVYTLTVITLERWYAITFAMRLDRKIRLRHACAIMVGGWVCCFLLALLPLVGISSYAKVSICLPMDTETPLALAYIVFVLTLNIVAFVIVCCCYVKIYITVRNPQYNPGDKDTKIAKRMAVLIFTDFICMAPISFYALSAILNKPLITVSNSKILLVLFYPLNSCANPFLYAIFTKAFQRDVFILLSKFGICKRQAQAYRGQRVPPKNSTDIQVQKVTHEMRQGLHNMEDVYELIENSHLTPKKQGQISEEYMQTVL
Outline: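 Antagonist mode: compound-treated TSHR-expressing HEK293 cells were stimulated with 1.5 ng/mL TSH (final) in presence of Ro20-1724 for 30 min at RT. HTRF cAMP detection after 1 h; each compound tested at 15 concentrations, triplicate.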

[15] = qHTS assay to identify small molecule agonists of the estrogen receptor alpha (ER-alpha) signaling pathway in the presence of an antagonist - cell viability counter screen (AID 1259386);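 note: series mostly up to about 92 µM; cells exposed to compounds for 22 h at 37 °C before the viability read; nearly all actives have a fitted effect of over 30% in size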
Outline: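 Viability counter screen using VM7Luc4E2 (full-length ER-alpha, four ERE-luciferase). The cells were treated with compounds alongside ICI-182,780 10.0nM for 22hr, and live-cell protease fluorescence was quantified with CellTiter-Fluor.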

[16] = molecular target: Progesterone receptor (Homo sapiens) (UniProt P06401); assay: qHTS assay to identify small molecule agonists of the progesterone receptor (PR) signaling pathway (AID 1346784; calls by dose curve; note: nearly all actives have a fitted effect of over 30% in size)
Progesterone receptor (Homo sapiens), sequence (P06401 whole entry, looked up): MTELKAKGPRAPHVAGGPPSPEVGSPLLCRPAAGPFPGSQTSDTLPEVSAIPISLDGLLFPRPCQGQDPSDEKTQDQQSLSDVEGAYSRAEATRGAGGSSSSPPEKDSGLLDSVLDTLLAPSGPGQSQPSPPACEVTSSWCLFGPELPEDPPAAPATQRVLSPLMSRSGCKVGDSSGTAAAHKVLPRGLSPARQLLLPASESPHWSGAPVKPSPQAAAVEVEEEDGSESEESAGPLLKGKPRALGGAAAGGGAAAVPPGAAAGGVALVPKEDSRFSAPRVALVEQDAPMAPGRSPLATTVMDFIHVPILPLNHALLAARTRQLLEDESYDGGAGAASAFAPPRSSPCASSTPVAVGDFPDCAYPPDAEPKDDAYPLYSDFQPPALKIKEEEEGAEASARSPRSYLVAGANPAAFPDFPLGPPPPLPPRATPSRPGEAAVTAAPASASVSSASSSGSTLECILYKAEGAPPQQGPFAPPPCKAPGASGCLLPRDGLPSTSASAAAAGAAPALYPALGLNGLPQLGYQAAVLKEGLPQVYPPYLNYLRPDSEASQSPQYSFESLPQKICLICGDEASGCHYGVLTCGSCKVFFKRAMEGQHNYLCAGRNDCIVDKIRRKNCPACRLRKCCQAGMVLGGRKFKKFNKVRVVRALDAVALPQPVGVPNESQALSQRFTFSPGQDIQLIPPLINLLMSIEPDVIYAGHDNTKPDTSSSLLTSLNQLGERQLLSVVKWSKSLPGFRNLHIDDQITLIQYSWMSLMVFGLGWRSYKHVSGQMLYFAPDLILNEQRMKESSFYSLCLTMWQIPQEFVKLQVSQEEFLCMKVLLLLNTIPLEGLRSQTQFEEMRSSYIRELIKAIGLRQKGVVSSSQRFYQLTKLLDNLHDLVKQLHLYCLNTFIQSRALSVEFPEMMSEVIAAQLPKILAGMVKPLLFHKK
Outline: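 Using charcoal-stripped serum (2%) to limit endogenous steroids, PR-UAS-bla HEK 293T cells received compounds for 16 hr at 37C after 6 hr plating; beta-lactamase FRET fluorescence was recorded following 2 hr substrate loading at room temperature.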

[17] = molecular target: Progesterone receptor (Homo sapiens) (UniProt P06401); assay: qHTS assay to identify small molecule antagonists of the progesterone receptor (PR) signaling pathway (AID 1346795; active = well fitted inhibition curve with a large enough effect in the signal ratio in the repeat runs, not every such curve was filed as active; the % refers to the signal ratio)
Outline: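 Inhibition of R5020-induced (1 nM final) beta-lactamase reporter signal in PR-UAS-bla HEK293T cells was scored by FRET fluorescence after overnight (16 hr) compound treatment.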

[18] = molecular target: Thyrotropin-releasing hormone receptor (Homo sapiens) (UniProt P34981); assay: qHTS assay to identify small molecule antagonists of the thyrotropin-releasing hormone receptor (TRHR) signaling pathway (AID 1346877; active = well fitted inhibition curve with a large enough effect in the repeat runs, not every such curve was filed as active; note: series mostly up to about 51 µM)
Thyrotropin-releasing hormone receptor (Homo sapiens), sequence (P34981 whole entry, looked up): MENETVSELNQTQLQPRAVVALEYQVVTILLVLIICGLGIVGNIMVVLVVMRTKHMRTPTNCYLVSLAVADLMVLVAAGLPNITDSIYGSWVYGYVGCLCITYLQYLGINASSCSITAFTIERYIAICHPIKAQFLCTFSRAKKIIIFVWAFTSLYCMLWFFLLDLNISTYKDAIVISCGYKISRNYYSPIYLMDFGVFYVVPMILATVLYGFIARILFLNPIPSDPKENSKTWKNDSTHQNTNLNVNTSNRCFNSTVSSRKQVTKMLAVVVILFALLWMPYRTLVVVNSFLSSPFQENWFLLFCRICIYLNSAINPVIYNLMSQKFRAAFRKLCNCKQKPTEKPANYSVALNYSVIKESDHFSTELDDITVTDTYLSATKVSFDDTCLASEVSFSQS
Outline: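 Following an 18 h incubation at 37 °C and a 2 h calcium dye load, TRHR-HEK293 cells were exposed to compound (5 min, room temperature) and challenged with TRH, 1 nM final.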

[19] = molecular target: Thyrotropin-releasing hormone receptor (Homo sapiens) (UniProt P34981); assay: qHTS assay to identify small molecule agonists of the thyrotropin-releasing hormone receptor (TRHR) signaling pathway (AID 1346891; calls by dose curve;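 note: HEK293 cells expressing TRHR with calcium dye readout; series mostly up to about 58 µM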)
Outline: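 In 1536-format, 1500 TRHR-Hek293 cells per well grew 18 h, took up calcium dye for 2 h at 37 °C, received compound, and were read kinetically; 15-point titrations, triplicates.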

Measured: Potency

O=c1cc(O)c(Cl)c[nH]1
not listed: [14] | [15] | [16] | [17] | [18] | [19]
inactive: all other assays above

Cc1ccc2c(c1)c1c3n2CCNC3CCC1 (stereo not drawn)
not listed: [1] | [3] | [4] | [8] | [12] | [13]
inactive: all other assays above

C=C(C)C(=O)OC1CC(C)CC(C)(C)C1 (stereo not drawn)
not listed: [14] | [17]
inactive: all other assays above

C[C@H]1O[C@H](O[C@H]2[C@H](O)[C@@H](O)[C@@H](O[C@H]3[C@H](O)[C@@H](O)[C@H](O)O[C@@H]3CO)O[C@@H]2CO)[C@H](O)[C@@H](O)[C@@H]1N[C@H]1C=C(CO)[C@@H](O)[C@H](O)[C@H]1O
not listed: [2] | [13] | [14]
inactive: all other assays above

NS(=O)(=O)c1ccccc1OC(F)(F)F
not listed: [2] | [9] | [14]
inactive: all other assays above

CCCCOC(=O)C(=O)OCCCC
not listed: [2] | [9] | [14]
inactive: all other assays above

CC(C)SCc1ccco1
not listed: [2] | [3] | [6] | [9] | [11] | [12] | [14]
inactive: all other assays above

C1CCN2C[C@@H]3C[C@@H](CN4CCCC[C@@H]34)[C@H]2C1
not listed: [2] | [3] | [9] | [13] | [14] | [17]
inactive: all other assays above

CCCCCCCCCOCC1CO1 (stereo not drawn)
not listed: [3] | [8] | [13] | [14] | [17] | [18] | [19]
inactive: all other assays above
